In the library only some 2.4% were active in any assay of this set; here they are far more common.
D2 ag-1 – agonists of human D2 dopamine receptor. HEK293 T-REx D2 cells, calcium flux agonist mode. 0.53% of 340,000 active. P14416. activation, % at 2 µM;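 active means activation over 3 SD above normal in the single-dose calcium agonist read, cut at about 30% in these data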; further: 0% is about no effect
Target sequence (P14416 whole entry, looked up): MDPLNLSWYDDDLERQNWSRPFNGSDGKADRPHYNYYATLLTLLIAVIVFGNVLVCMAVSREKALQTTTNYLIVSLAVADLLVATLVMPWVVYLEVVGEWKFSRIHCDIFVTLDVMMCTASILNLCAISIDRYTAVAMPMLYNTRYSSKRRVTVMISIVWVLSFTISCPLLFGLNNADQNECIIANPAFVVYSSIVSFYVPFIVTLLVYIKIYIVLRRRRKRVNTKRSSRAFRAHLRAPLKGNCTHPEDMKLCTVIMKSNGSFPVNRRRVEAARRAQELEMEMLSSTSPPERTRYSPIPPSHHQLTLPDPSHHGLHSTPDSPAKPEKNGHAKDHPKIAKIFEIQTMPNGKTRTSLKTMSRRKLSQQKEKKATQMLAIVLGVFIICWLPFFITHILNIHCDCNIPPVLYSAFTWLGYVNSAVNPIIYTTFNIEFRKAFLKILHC
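Calcium-flux readout, 1 cycle/sec over 180 s following compound pin transfer, in inducible HEK293 Trex D2 cells (force-coupled); dopamine controls included. Positive calcium responses during this window marked compounds as potential agonists.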
D2 ag-2 – activates the human D2 dopamine receptor; DiscoveRx PathHunter D2 beta-arrestin, luminescence, 90 min; 100% = 57 uM dopamine signal; activation, % (no concentration beside the values); 0.084% of 360,000 active; in the data active means activation above about 40%; inconclusive means between about 15% and that limit
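DiscoveRx PathHunter D2 beta-arrestin cells (2,100/well) attached overnight, then compound-stimulated 90 min at 37 C in HBSS/10 mM HEPES/0.1% Tween-20 buffer; beta-galactosidase complementation read by luminescence after 1 h at ambient temperature. Dopamine 57 uM final (EC100) as control.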
D2 PAM-1 – D2 dopamine receptor (human) potentiation | P14416 | HEK293 T-REx D2, calcium flux, EC20 dopamine potentiation | potentiation, % at 10 µM | 0.34% of 340,000 active;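 active means potentiation over 3 SD above the plate norm, cut at about 30% in these data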; further: 0% is about no effect
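Calcium flux readout, no-wash dye, 1 read/s. Inducible HEK293 Trex D2 line, overnight 30 C. Compound alone 180 s (agonist flags), then EC20 dopamine, another 180 s to score potentiation.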
D2 antag – antagonists of human D2 dopamine receptor | P14416 | HEK293 TREx D2 cells, calcium flux, dopamine EC80 | inhibition, % at 10 µM | 2% of 340,000 active | AID 485344; in the data active means inhibition above about 30%; inactive means below that, where a call was filed; further: 0% is about no effect
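Tetracycline-induced HEK293 T-REx cells expressing D2 force-coupled to calcium signalling were dye-loaded, exposed to compound for 180 s, then challenged with an EC80 of dopamine; calcium flux was followed kinetically for a further 180 s.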
D2 PAM-2 – positive allosteric modulators of human D2 dopamine receptor; DiscoveRx D2 beta-arrestin cells, luminescence, 90 min; 100% = 57 uM dopamine signal; potentiation, % (test concentration not listed); P14416; 0.23% of 360,000 active; in the data active means potentiation above about 50%; inconclusive means mostly about 30% to 49%
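PathHunter beta-arrestin assay in DiscoveRx D2 cells. Compounds were added with an EC20 of dopamine (50 nM final) for 90 min at 37 deg C. Luminescence was read 1 h after detection reagent, with 57 uM dopamine as the EC100 control.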
Numbers without * were called inactive; ? = inconclusive; · = no result given.

SMILES	D2 ag-1	D2 ag-2	D2 PAM-1	D2 antag	D2 PAM-2
CCc1ccc(N(CC(=O)NC(C)(C)CC)C(=O)CCC(=O)Nc2nccs2)cc1	0	-5	-10	0	-4
CN(CCC#N)C(=O)Cn1nc(Cc2ccncc2)c2ccccc2c1=O	-2	-3	12	35*	-6
N#C/C(=C\c1ccc(-c2ccccc2[N+](=O)[O-])o1)C(=O)Nc1nc(-c2cccs2)cs1	0	-9	16	32*	-38
c1cnc2ccc(C(c3nnnn3C3CCCCC3)N3CCCCC3)cc2c1 (stereo unspecified)	1	-3	42*	5	-18
Cc1oc(-c2ccccc2F)nc1CN1CCC(C(=O)NCCc2ccccc2)CC1	2	·	-6	·	·
COc1ccc(-c2cc([N+](=O)[O-])ccc2OCC(=O)N(C)CC(=O)Nc2ccc(C)cc2)cc1	-1	-4	-3	-5	-26
CCCSCCCNC(=O)c1ccc2c(c1)sc1nc(-c3ccc(OCC)cc3)cn12	0	·	·	·	·
O=C(Nc1cccnc1Cl)c1cc(-c2ccc(F)cc2)on1	0	-2	34*	-3	-7
Cc1ccc(CC2C(=O)N(CC(=O)O)C(=O)C2C)cc1 (stereo unspecified)	0	-2	-8	31*	-5
CSC1SCC2C(=O)N(C)C(C(C)C)C(=O)OCC(NC(=O)c3cnc4ccccc4n3)C(=O)NC(C)C(=O)N(C)C1C(=O)N(C)C(C(C)C)C(=O)OCC(NC(=O)c1cnc3ccccc3n1)C(=O)NC(C)C(=O)N2C (stereo unspecified)	·	5	·	·	8
N#CCc1ccc(C(=O)c2ccccc2)s1	0	4	16	40*	-2
O=C(O)c1cccnc1SCc1cccc(Cl)c1	-1	1	-22	45*	-29
COc1ccc(-c2ccc(CNc3ccc4[nH]c(=O)[nH]c4c3)o2)cc1Cl	-2	·	4	·	·
COc1ccc(Cl)cc1NC(=O)c1c(NCc2sccc2C)sc2c1CCCC2	1	·	14	·	·
COc1ccc(C(CNC(=O)C(C)(C)Oc2ccc(Cl)cc2)N2CCCCC2)cc1 (stereo unspecified)	-1	-3	-30	86*	-45
CC(NC(=O)CN1CCOCC1)c1ccc(F)cc1 (stereo unspecified)	1	-3	17	0	-9
CCC(=O)OCC(=O)Nc1ccc(OC)cc1[N+](=O)[O-]	0	-1	12	-15	-3
Cc1nnc(SC(C)C(=O)NCC2CCCO2)s1 (stereo unspecified)	0	-3	-9	31*	6
CCOC(=O)N1CCN(C(=O)COC(=O)Cc2ccc(Cl)cc2)CC1	0	-2	-2	-7	-4
CCOC(=O)CCNC(=O)Nc1ccc2nc(C)n(Cc3cccc(Cl)c3)c(=O)c2c1	-2	0	35*	-15	7
CC(=O)c1c(N2CCN(Cc3ccccc3)CC2)[nH]c(-c2ccccc2)nc1=S	1	-2	-21	73*	-55
O=C(CCNS(=O)(=O)c1ccc2c(c1)CCN2C(=O)C1CC1)N1CCN(c2ccccc2F)CC1	·	·	11	·	·
Cc1cc(C)cc(N=Cc2[nH]c3ccc(Br)c(Cl)c3c2O)c1	34*	6	-4	-4	-12
O=C(OCCN1C(=O)c2ccccc2C1=O)c1cc(S(=O)(=O)N2CCOCC2)ccc1Cl	0	3	15	-7	-7
CC(C)CCn1c(-c2nonc2N)nc2ccccc21	1	0	33*	7	-17
SMILES	D2 ag-1	D2 ag-2	D2 PAM-1	D2 antag	D2 PAM-2
N/C(=N\OC(=O)c1cccs1)c1cccnc1	1	?	18	-18	?
CC(NC(=O)C1CCCN1C(=O)OC(C)(C)C)C(=O)OCc1ccccc1 (stereo unspecified)	·	-5	·	·	1
COc1cc(OC)cc(-c2nnc(SCC(=O)N(C(C)C)C(C)C)o2)c1	1	-1	0	-1	-4
CCCC(CCC)c1nc2ccncc2[nH]1	0	3	36*	-5	-1
N#Cc1c(N)sc(=S)c2c1CCN(Cc1ccccc1)C2	1	·	10	32*	·
CCC(C(=O)Nc1cc(Cl)ccc1OC)c1ccccc1 (stereo unspecified)	0	-4	11	4	-9
COc1cc(OC)cc(C(=O)N2CCN(c3ccccc3F)CC2)c1	1	-3	0	31*	-7
Cc1cccn2c(=O)c3cc(C#N)c(=O)n(Cc4cccnc4)c3nc12	0	0	1	41*	-16
O=C(Cc1ccc(F)cc1)NCCS(=O)(=O)N1CCN(c2ccccc2)CC1	10	?	-6	46*	-6
O=C(O)Cc1ccc(-n2cccc2)cc1	0	0	0	37*	-6
O=C1CCCc2c1cc(C(=O)O)c(=O)n2-c1ccccc1	0	-2	-4	7	3
CC(NC(=O)COc1cccnc1[N+](=O)[O-])c1ccc(F)cc1 (stereo unspecified)	0	2	34*	0	-1
COc1ccccc1Nc1ccc2c(O)cc(S(=O)(=O)O)cc2c1	·	2	·	·	16
COC(=O)c1ccccc1NC(=O)Cn1c(=O)nc(-c2ccccc2)c2cc(Cl)ccc21	-1	·	7	·	·
N#CC(C#N)=C1C=C2C=C(N3CCCCC3)CCC2CC1 (stereo unspecified)	132*	?	-18	87*	22
Nc1c(Cl)ncnc1NCc1ccccc1	·	4	·	56*	-2
CN(CC(=O)NCCc1ccccc1)S(=O)(=O)c1cccs1	0	-5	-8	11	-5
Cc1cc(C)n2nc(-c3cccnc3)nc2n1	-1	-2	4	-14	2
Cc1nnc(NC(=O)C2CCN(S(=O)(=O)c3cc([N+](=O)[O-])ccc3Cl)CC2)o1	-1	?	-5	14	2
O=C(NC1CCCC1)c1ccc2nc[nH]c2c1	0	-1	38*	7	-8
CCOc1cc(C(=O)NN2CCOCC2)cc(OCC)c1OCC	0	-2	1	36*	0
CCc1cnc2c(c1SCC(=O)NCc1ccc(F)cc1)c(=O)n(C)c(=O)n2C	1	·	1	·	·
Cc1ccc(-c2c[n+](Cc3ccc(Cl)cc3)c3n2CCC3)cc1	-1	-6	-27	-13	-18
Cc1ccc2nc(CSc3nnc(NC(=O)COc4ccccc4F)s3)cc(=O)n2c1	-1	·	11	·	·
COc1ccc(C(=O)CSc2nc3cccnc3n2C)cc1	0	-3	11	-14	1
COc1ccc(N(Cc2ccccc2)C(=O)c2nc(S(C)(=O)=O)ncc2Cl)cc1	8	·	-7	·	·
